From PubChem
KCNH2 3.1 block = KCNH2 3.1 (human) potassium channel inhibition. U2OS KCNH2 3.1, thallium flux FluxOr; hits give low values. activity change, % (tested at about 1.8 µM). 340,000 compounds, 0.95% hits;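 active means maximum activity change below -70%; inconclusive means maximum activity change from -70% to -50%; inactive means maximum activity change above -50%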;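 further: thallium influx rate constant from kinetic fluorescence after stimulation buffer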
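U2OS cells transduced with KCNH2 3.1 mutant virus (1.77 x 10^8 /mL, 4 h), plated overnight at 37 C, loaded 45 min with FluxOr dye plus Red40 quencher. Thallium flux rate constant from kinetic reads after stimulation buffer, normalised to controls.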
TRPV1 PAM = potentiators of human vanilloid receptor 1 (TRPV1); TRPV1-expressing cells, Fluo-8 calcium influx, capsaicin EC20 potentiation; Q8NER1; potentiation, % at 8.33 µM; AID 540277; 320,000 compounds, 0.02% hits; in the data active means potentiation above about 80%; inconclusive means between about 30% and that limit
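Fluo-8 calcium influx in TRPV1-expressing cells, kinetic read (ex 480/em 520 nm). Compound added and read 3 min for agonist activity, followed by capsaicin at EC20 final and 2 min further read for enhancement.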
TRPV1 agonist = human TRPV1 agonism; TRPV1-expressing cells, Fluo-8 calcium influx, agonist mode; Q8NER1; 320,000 compounds, 0.19% hits; AID 540275; activation, % at 8.33 µM; in the data active means activation above about 80%; inconclusive means between about 30% and that limit
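Fluo-8 calcium influx in TRPV1-expressing cells, kinetic read (ex 480/em 520 nm). Compound added and read 3 min for agonist activity, followed by capsaicin at EC20 final and 2 min further read for enhancement.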
hERG WT inh = blocks the wildtype human KCNH2 potassium channel; U2OS, BacMam KCNH2, thallium flux FluxOr; hits give low values; 340,000 compounds, 0.37% hits; activity change, % at 1.84 µM;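 active means maximum activity change below -70%; inconclusive means maximum activity change between -70% and -50%; inactive means maximum activity change above -50%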
Target sequence (Q12809 whole entry, looked up): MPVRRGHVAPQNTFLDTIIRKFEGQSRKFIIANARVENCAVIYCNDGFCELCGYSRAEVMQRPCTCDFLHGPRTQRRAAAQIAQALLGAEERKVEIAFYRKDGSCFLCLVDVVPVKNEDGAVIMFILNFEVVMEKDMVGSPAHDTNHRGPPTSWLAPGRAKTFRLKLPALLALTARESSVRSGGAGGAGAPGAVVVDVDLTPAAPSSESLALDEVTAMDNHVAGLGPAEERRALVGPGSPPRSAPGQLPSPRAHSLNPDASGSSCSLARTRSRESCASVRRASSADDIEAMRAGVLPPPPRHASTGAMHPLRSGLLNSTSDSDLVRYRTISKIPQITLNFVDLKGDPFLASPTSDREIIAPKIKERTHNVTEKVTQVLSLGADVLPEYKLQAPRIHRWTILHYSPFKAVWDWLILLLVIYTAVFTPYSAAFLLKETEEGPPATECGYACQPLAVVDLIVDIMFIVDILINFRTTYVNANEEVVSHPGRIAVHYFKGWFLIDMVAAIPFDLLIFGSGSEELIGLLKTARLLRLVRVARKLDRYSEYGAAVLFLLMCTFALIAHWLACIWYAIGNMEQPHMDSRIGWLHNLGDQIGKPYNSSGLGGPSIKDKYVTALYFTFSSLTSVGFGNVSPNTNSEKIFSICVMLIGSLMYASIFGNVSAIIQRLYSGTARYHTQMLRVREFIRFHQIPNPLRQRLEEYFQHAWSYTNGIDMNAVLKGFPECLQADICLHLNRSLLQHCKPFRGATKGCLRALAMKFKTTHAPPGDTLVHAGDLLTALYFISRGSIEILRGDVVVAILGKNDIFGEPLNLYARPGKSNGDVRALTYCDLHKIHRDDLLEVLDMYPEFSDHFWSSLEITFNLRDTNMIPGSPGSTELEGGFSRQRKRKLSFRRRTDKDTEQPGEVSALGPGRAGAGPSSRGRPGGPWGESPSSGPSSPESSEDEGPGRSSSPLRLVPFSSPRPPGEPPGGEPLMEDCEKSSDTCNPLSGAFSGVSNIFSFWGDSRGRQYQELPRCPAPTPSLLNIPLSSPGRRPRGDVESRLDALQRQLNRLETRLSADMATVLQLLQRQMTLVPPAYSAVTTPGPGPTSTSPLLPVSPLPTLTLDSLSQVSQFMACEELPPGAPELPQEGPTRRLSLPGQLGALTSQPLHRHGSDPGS
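U2OS cells were transduced with wild-type KCNH2 virus (2.03 x 10^8 / mL) for 4 h at room temperature, then cultured overnight at 37 C. Thallium flux was read with FluxOr dye. Rate constants were normalized to DMSO controls.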
MBNL1-CUG inh = blocks human MBNL1 binding to CUG repeat RNA; Q9NR56; TR-FRET MBNL1-His/biotin-(CUG)12 binding, 665/545 ratio; Potency, µM (top dose mostly 57.5 µM), most hits filed as inhibitors; 280,000 compounds, 0.036% hits; AID 2675; active means well fitted inhibition curve with a large enough effect in the signal ratio, with a control signal flat, not every such curve was filed as active; inconclusive means small, poorly fitted or top-dose-only effect, or effect the other way, or a change in a side signal; inactive means no such curve, though single readings can be large or run the other way; the % refers to the signal ratio
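His-tagged MBNL1 binding to biotinylated (CUG)12 RNA was measured by TR-FRET using terbium anti-His antibody (0.055 ng/ul final) and streptavidin-XL665 (5 nM final). Compounds were titrated 92 nM to 58 uM; 60 min at room temperature.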
Hits are given with their value; – = inactive; ? = inconclusive; · = not tested or not shown. Sampled rows, rich in hits. Any-hit rate of the full collection: about 1.3%.

SMILES	KCNH2 3.1 block	TRPV1 PAM	TRPV1 agonist	hERG WT inh	MBNL1-CUG inh
COc1ccccc1NC(=O)Nc1ccnn1C1CCN(C(=O)c2ccccn2)CC1	–	–	–	–	–
Brc1ccc(CN2CCSCC2)cc1	-174	–	–	–	–
Cc1cc(CN(C)C(=O)CC2C(=O)NCCN2Cc2c(F)cccc2Cl)n[nH]1 (configuration not stated)	–	–	–	-79	–
COC(=O)c1ccccc1NS(=O)(=O)c1c(C)noc1C	-109	–	–	–	–
Cc1cc2nc3ccc(=[N+](C)C)cc-3sc2cc1N	-94	–	–	–	?
Cn1c(N)c(C(=O)COC(=O)c2ccccc2C(F)(F)F)c(=O)n(C)c1=O	-92.5	·	·	–	·
CCOCCn1c(N2CCCC2)nc2c1c(=O)[nH]c(=O)n2C	–	–	–	–	–
COc1ccc(CN(C2CCCC2)S(=O)(=O)c2ccc(-n3cnnn3)cc2)cc1OC	–	–	–	–	–
Cc1nc(N2CCOCC2)c2c(C)c(C(=O)Nc3ccccc3Cl)sc2n1	–	–	?	–	–
CCN(CC)CCn1c(=S)[nH]c2ccc(Br)cc2c1=O	–	–	–	–	–
Cc1cccc(N2CCN(C(=O)N3CCCCC3)CC2)c1C	–	–	82	–	–
CCc1cccc(NC(=O)CCCCCC2NC(=O)NC2C)c1 (configuration not stated)	–	–	–	–	0.1µM
CN(C)S(=O)(=O)c1cccc(C(=O)N(Cc2ccc(F)cc2)Cc2ccco2)c1	–	–	–	–	–
CCN(CC)c1nc2ccccc2n2cnnc12	–	–	–	–	–
CC(C)CCN1CCN(Cc2nc3ccccc3s2)CC1CCO (configuration not stated)	–	–	–	–	–
CC(/C=N/NC(=O)C(O)c1ccccc1)=C\c1ccccc1 (configuration not stated)	-168.7	–	–	–	?
C=CCN(C(=O)CSc1nc2c(sc3ccccc32)c(=O)n1CCN(CC)CC)c1ccccc1	–	–	–	–	–
Cc1nonc1CN(C)C(=O)CC1C(=O)NCCN1Cc1c(F)cccc1Cl (configuration not stated)	–	–	–	–	–
CC(NC(=O)CCNS(=O)(=O)c1ccccc1)c1ccccc1 (configuration not stated)	–	–	–	-156	–
O=C(CSCc1nc2c(nnn2Cc2ccc(F)cc2)c(=O)[nH]1)Nc1cccc(C(F)(F)F)c1	–	–	–	–	–
Cc1cccc(N2CCN(C(=S)Nc3ccc4nc(N5CCOCC5)cc(C)c4c3)CC2C)c1 (configuration not stated)	-76	?	–	–	–
COc1ccccc1C1CCN(Cc2ccccc2)CC1	–	–	–	–	–
C#Cc1ccc(CN2CCN(CCc3ccccc3)C(CCO)C2)cc1 (configuration not stated)	-73.5	–	–	–	–
Cc1cc(S(=O)(=O)N2CCC(NC(=O)C34CC5CC(CC(C5)C3)C4)CC2)ccc1-n1cnnn1	-89.3	–	80.7	–	–
O=C(NCc1ccccc1)C12CN(Cc3ccccc3)CC1C(c1cccc([N+](=O)[O-])c1)=NO2 (configuration not stated)	–	–	–	–	–
SMILES	KCNH2 3.1 block	TRPV1 PAM	TRPV1 agonist	hERG WT inh	MBNL1-CUG inh
COc1ccc(C(=O)Nc2ccc(NC(=O)c3cccs3)c(OC)c2)cc1Cl	-83	–	–	–	–
COc1ccc(-n2c(SCC(=O)Nc3ccccc3)nnc2-c2ccoc2C)cc1	-105	·	·	–	·
CC(C)OCCCN1CC(=O)N2C(c3ccccc3)c3[nH]c4ccccc4c3C[C@H]2C1=O (some centres not stated)	?	–	–	–	–
O=C(c1ccc(Cl)cc1)C1CCCN(Cc2cnn(-c3ccccc3)c2)C1 (configuration not stated)	-87.5	–	–	-78.2	–
CC(C)(C)NS(=O)(=O)c1ccc(NS(C)(=O)=O)cc1	–	–	–	–	–
CC[C@@H]1CC=C[C@H]2[C@H]1C(=O)N(Cc1ccccc1)[C@H]2c1ccc(C(F)(F)F)cc1	-77	–	?	–	–
CC(O)CNCCNCc1c(OCc2ccccc2)ccc2ccccc12 (configuration not stated)	–	–	–	–	?
CCC(Sc1nc2cc3c(cc2c(=O)n1Cc1ccco1)OCO3)C(=O)Nc1cccc(OC)c1 (configuration not stated)	-87	–	?	?	–
COc1ccc(/C=C2\SC(N3CCCCC3)=NC2=O)cc1	–	–	–	–	?
COc1ccc(N2CCN(C(=O)c3ccc(CNS(=O)(=O)c4ccc(C)cc4)cc3)CC2)cc1	–	–	–	–	–
OCC[C@@H]1C[C@@H](O)[C@H](O)[C@@]2(CCc3ccccc3O2)O1	–	–	–	-169	–
C=CCn1c(SCC(=O)Nc2ccc3c(c2)CCC3)nnc1-c1cccs1	-76	–	–	-94	–
CCCN1C(=O)/C(=C/C=C2\N(CC)c3ccccc3C2(C)C)SC1=S	–	–	–	-90.8	–
CCNC(=S)N1CCN(c2nc(CC)nc3sc4c(c23)CCCC4)CC1	–	–	82.5	–	–
CCN1C(=NCCc2ccc(Br)cc2)N[C@@H](c2ccccc2)[C@H](C(=O)OC)[C@H]1C	-79.0	–	–	–	–
CCOc1ccc(N(CC(=O)N2CCCCCC2)S(=O)(=O)c2ccc(F)cc2)cc1	–	–	–	–	–
COc1ccc(/C=C/C(=O)Nc2ccc(OC)cc2[N+](=O)[O-])cc1	-85.2	–	–	–	?
CCC(C(=O)NC1CCCCC1)n1c(SCc2ccccc2F)nc2ccncc21 (configuration not stated)	-118	–	–	–	–
Cc1cc2nc(C3CCN(CC4COc5ccccc5O4)CC3)[nH]c2cc1C (configuration not stated)	-79	–	–	-73	–
O=C(Nc1ccc(S(=O)(=O)NCc2ccccc2)cc1)C1CCCCC1	-71.9	–	–	–	–
CCn1cc(S(=O)(=O)CC(=O)Nc2cc(C)ccc2C)c2ccccc21	-118	·	·	–	–
Cc1ccc(CN2CCSCC2)cc1	–	–	–	–	–
Cc1nn(C)c(Sc2ccccn2)c1[N+](=O)[O-]	–	–	–	–	–
NC(=O)Cn1c(=O)n(CCC(=O)Nc2ccc(F)cc2)c(=O)c2sccc21	–	–	–	–	–
COC(=O)c1cc(NC(=O)Cc2ccc(OC)c(OC)c2)cc(C(=O)OC)c1	–	–	?	–	–
CCc1ccc(NC(=O)[C@@H](NC(=O)[C@@H]2Cc3ccccc3CN2)C(C)CC)cc1 (some centres not stated)	–	–	–	–	–
O=C(CN1CCC(n2nnc3cc(C(F)(F)F)ccc32)CC1)Nc1ccc2c(c1)OCCO2	–	–	–	–	–
CCOC(=O)Cc1nnn(CC(=O)OCC)n1	–	·	·	–	–
COc1cc(C(=O)N2CCC(NC(=O)C(Cc3ccc(C(C)C)cc3)NC(C)=O)CC2)cc(OC)c1OC (configuration not stated)	–	–	–	–	–
